Assay results reported in PubChem BioAssay (NCI).
Compounds without any hit were thinned out: in the full panel of roughly 79,000, 15% have a hit. A number with no mark means an inactive call. Activity calls are given as the source filed them. Cut-off read from the data, not from the text of the source: active = growth inhibition above about 70%; inactive = the rest.

Columns and labels:
[1] = NCI Yeast Anticancer Drug Screen. Data for the rad50 strain (AID 155);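 note: 0% = growth of vehicle-only cultures of the same strain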; conditions: S. cerevisiae rad50 strain growth inhibition; at 50.0 µM; hits give high values
How it was run: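 Genetically altered yeast (DNA repair pathway); compound treatment; growth inhibition vs vehicle ctrl.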

[2] = NCI Yeast Anticancer Drug Screen. Data for the mec2-1 strain (AID 157); conditions: S. cerevisiae mec2-1 strain, at 50.0 µM, hits give high values
How it was run: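 mec2-1 yeast strain, carrying an alteration in DNA damage repair or cell cycle control, was exposed to compounds; growth inhibition was measured relative to vehicle-treated controls.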

[3] = NCI Yeast Anticancer Drug Screen. Data for the sgs1 mgt1 strain (AID 161);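 note: 0% = growth of cultures given vehicle only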; conditions: S. cerevisiae sgs1 mgt1 strain, at 50.0 µM, hits give high values
How it was run: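 Compounds are added to genetically altered yeast, and growth is compared with cultures given vehicle alone to give percent inhibition.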

[4] = NCI Yeast Anticancer Drug Screen. Data for the cln2 rad14 strain (AID 165);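 note: 0% = growth equal to vehicle treated cultures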; conditions: S. cerevisiae cln2 rad14 strain, at 50.0 µM, hits give high values
How it was run: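 Yeast carrying cln2 and rad14 alterations (cell cycle control and DNA damage repair) were exposed to compounds. Growth inhibition was measured against vehicle-treated controls.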

[5] = NCI Yeast Anticancer Drug Screen. Data for the bub3 strain (AID 167); conditions: S. cerevisiae bub3 mutant strain, at 50.0 µM, hits give high values
How it was run: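 Yeast carrying a defined mutation is treated with each compound, and growth is compared with that of vehicle-exposed cells to give inhibition.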

[6] = NCI Yeast Anticancer Drug Screen. Data for the mlh1 rad18 strain (AID 175); conditions: S. cerevisiae mlh1 rad18 strain growth inhibition; at 50.0 µM; hits give high values
How it was run: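 Growth inhibition of the yeast strain was measured after compound exposure and expressed relative to vehicle-treated controls. The strain carries defined defects in DNA damage repair.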

| SMILES | growth inhibition [1] | growth inhibition [2] | growth inhibition [3] | growth inhibition [4] | growth inhibition [5] | growth inhibition [6] |
| --- | --- | --- | --- | --- | --- | --- |
| CC(I)C(N)=O (stereo not given) | -16.6% | -19.7% | -19.5% | -4.15% | -4% | -17% |
| CC1CCNC(C)C1 (stereo not given) | 35.3% | -10.4% | -13.8% | -62.9% | 17.9% | 8.6% |
| O=C(O)C(F)(F)F.O=C(O)C(F)(F)F.[C-]#[O+].[Ru].c1ccc([PH+](c2ccccc2)c2ccccc2)cc1.c1ccc([PH+](c2ccccc2)c2ccccc2)cc1 | 1.5% | 22.2% | 21.9% | -7.45% | -14.9% | 14.3% |
| O=C(c1ccccc1)N1CC1 | 6.1% | 33.9% | -22.1% | 35.5% | -3.8% | 0.35% |
| NC(=O)Nc1ccc([As]=O)cc1 (stereo not given) | 8% | -5.7% | -1.3% | 11.5% | -15.2% | 2.65% |
| CN1C(c2cccnc2)=NCC12CCCC2 | -2.95% | -10.1% | 6.45% | -17.2% | -10.2% | -9.45% |
| O=P(OCCCCCl)(OCCCCCl)C(Cl)Cl | -6.4% | -11.6% | 0.65% | 5.8% | 4.5% | 6.5% |
| COc1cc(N=Nc2ccc([N+](=O)[O-])cc2)ccc1N(CCCl)CCCl | -8.55% | -13.2% | -16.9% | 11.2% | -10.6% | 12.8% |
| Clc1ccc(N=c2ccc3ccccc3[oH+]2)cc1.Clc1ccc(N=c2ccc3ccccc3[oH+]2)cc1.[Co] | -5.05% | -25.4% | 14.8% | -59.2% | -12.8% | 15.6% |
| O=P(O)(O)CCc1ccccc1 | -3.85% | 1.5% | -5.2% | -15.8% | -2.7% | 7.7% |
| COc1ccc2[se]c(C)nc2c1 | -26.2% | -35.1% | 5.3% | -2.6% | -17.3% | -18.6% |
| CN(C)CCNc1nc2c(no[n+]2[O-])c2ccccc12 | -28.9% | -24.8% | -14.3% | -12.8% | 3.35% | -19.9% |
| S=C(Nc1ccccc1)N1CC1 | -7.85% | -22.3% | -19.9% | -11.9% | -6.15% | -17.4% |
| CCOP(=O)(OCC)N1C(C)C1C (stereo not given) | -0.05% | 2.8% | 17.6% | -8.3% | 4.25% | -4.75% |
| [O-][n+]1c2ccccc2nc2ccccc21 | 62.1% | 34% | 26.9% | -9.55% | 41.2% | 55.7% |
| CCCCCCCCCCCCCCCC(=O)OCC1OC(OC)C2NP(=O)(N(CCCl)CCCl)OC1C2O (stereo not given) | 35.4% | -13.3% | -40.4% | -20.9% | 66.7% | 73% (active) |
| OC1CN=C2c3ccccc3C(O)(c3ccc(Cl)cc3)N2C1 (stereo not given) | 23.8% | 22.1% | 37.2% | -1.9% | 22.7% | 37.5% |
| O=[As](O)(O)Cc1ccccc1 | 3.75% | 2.45% | -9.6% | -16.6% | -2.55% | -22.8% |
| N#CCO | -3.7% | 11.3% | -9.1% | -5.4% | -3.4% | -5.65% |
| COc1cc(C=Nc2ccc(C(=O)O)c(O)c2)ccc1N(CCCl)CCCl | 60.8% | 15.1% | 65.2% | 41% | -3.95% | 48.8% |
